# The sample as a whole holds a higher share of the strongest signals than the screen did.
# What was measured:
# Assay in all cases: glycan array binding signal (z-score within array); higher = stronger binding
# Conditions in all cases: glycan notation: IUPAC condensed, linker removed
# [1] = biological target: Fuc(a1-2)Gal(b1-3)GalNAc(b1-4)[Neu5Ac(a2-3)]Gal(b1-4)Glc
# Outline: (§1)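 Glycan array data were curated from 3228 arrays in the Consortium for Functional Glycomics database and kept only where the protein sequence was available. Glycan names were converted to IUPAC-condensed notation, and columns mapping to the same glycan were averaged. The binding signal is a within-array Z-score, averaged across arrays of the same protein sequence at different concentrations or buffers and across linkers. Negative Z-scores can be read as non-binding.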
# [2] = biological target: Fuc(a1-2)Gal(b1-4)GlcNAc(b1-3)Gal(b1-4)GlcNAc(b1-3)Gal(b1-4)GlcNAc
# Outline: as §1
# [3] = biological target: Fuc(a1-2)Gal(b1-4)[Fuc(a1-3)]GlcNAc(b1-3)[Neu5Ac(a2-6)Gal(b1-4)GlcNAc(b1-6)]Gal(b1-4)Glc
# Outline: as §1
# Fuc(a1-2)Gal6S(b1-4)Glc = biological target: Fuc(a1-2)Gal6S(b1-4)Glc
# Outline: as §1
# [4] = biological target: Fuc(a1-2)Gal6S(b1-4)Glc6S
# Outline: as §1
# [5] = biological target: Fuc(a1-2)[Gal(a1-3)]Gal(b1-4)GlcNAc(b1-2)Man(a1-3)[Fuc(a1-2)[Gal(a1-3)]Gal(b1-4)GlcNAc(b1-2)Man(a1-6)]Man(b1-4)GlcNAc(b1-4)GlcNAc
# Outline: as §1
# [6] = biological target: Fuc(a1-2)[Gal(a1-3)]Gal(b1-4)GlcNAc(b1-2)Man(a1-3)[Fuc(a1-2)[Gal(a1-3)]Gal(b1-4)GlcNAc(b1-2)Man(a1-6)]Man(b1-4)GlcNAc(b1-4)[Fuc(a1-6)]GlcNAc
# Outline: as §1
# [7] = biological target: Fuc(a1-2)[GalNAc(a1-3)]Gal(b1-3)GlcNAc
# Outline: as §1
# [8] = biological target: Fuc(a1-3)[Gal(b1-4)]GlcNAc(b1-6)GalNAc
# Outline: as §1
# Gal(a1-3)Gal = biological target: Gal(a1-3)Gal
# Outline: as §1
# [9] = biological target: Gal(a1-3)[Gal(a1-4)]Gal(b1-4)GlcNAc
# Outline: as §1
# Gal(b1-3)GalNAc = biological target: Gal(b1-3)GalNAc
# Outline: as §1
# [10] = biological target: Gal(b1-3)GlcNAc(b1-6)GalNAc
# Outline: as §1
# [11] = biological target: Gal(b1-3)GlcNAc(b1-6)[Gal(b1-3)]GalNAc
# Outline: as §1
# [12] = biological target: Gal(b1-3)[GlcNAc(b1-6)]GalNAc
# Outline: as §1
# [13] = biological target: Gal(b1-3)[Neu5Ac(a2-6)]GalNAc
# Outline: as §1
# [14] = biological target: Gal(b1-4)GlcNAc(b1-2)Man(a1-6)[Man(a1-3)]Man(b1-4)GlcNAc(b1-4)GlcNAc
# Outline: as §1
# [15] = biological target: Gal(b1-4)GlcNAc(b1-2)[Gal(b1-4)GlcNAc(b1-4)]Man(a1-3)[GlcNAc(b1-4)][Gal(b1-4)GlcNAc(b1-2)Man(a1-6)]Man(b1-4)GlcNAc(b1-4)GlcNAc
# Outline: as §1
# [16] = biological target: Gal(b1-4)GlcNAc(b1-2)[Gal(b1-4)GlcNAc(b1-6)]Man(a1-6)[GlcNAc(b1-4)][Gal(b1-4)GlcNAc(b1-2)Man(a1-3)]Man(b1-4)GlcNAc(b1-4)GlcNAc
# Outline: as §1
# [17] = biological target: Gal(b1-4)GlcNAc(b1-3)Gal(b1-4)GlcNAc(b1-2)Man(a1-3)[Gal(b1-4)GlcNAc(b1-3)Gal(b1-4)GlcNAc(b1-2)Man(a1-6)]Man(b1-4)GlcNAc(b1-4)GlcNAc
# Outline: as §1
# [18] = biological target: Gal(b1-4)GlcNAc(b1-3)Gal(b1-4)GlcNAc(b1-6)[Gal(b1-3)]GalNAc
# Outline: as §1
# [19] = biological target: Gal(b1-4)GlcNAc(b1-6)[Gal(b1-3)]GalNAc
# Outline: as §1
# Gal3S(b1-3)GlcNAc = biological target: Gal3S(b1-3)GlcNAc
# Outline: as §1
# GlcA(b1-3)Gal = biological target: GlcA(b1-3)Gal
# Outline: as §1
# [20] = biological target: GlcNAc(b1-2)[GlcNAc(b1-4)]Man(a1-3)[GlcNAc(b1-4)][GlcNAc(b1-2)[GlcNAc(b1-6)]Man(a1-6)]Man(b1-4)GlcNAc(b1-4)[Fuc(a1-6)]GlcNAc
# Outline: as §1
# [21] = biological target: GlcNAc(b1-3)Gal(b1-4)GlcNAc(b1-6)[Gal(b1-3)]GalNAc
# Outline: as §1
# [22] = biological target: GlcNAc(b1-6)Gal(b1-4)GlcNAc
# Outline: as §1
# Kdn(a2-3)Gal(b1-3)GalNAc = biological target: Kdn(a2-3)Gal(b1-3)GalNAc
# Outline: as §1
# [23] = biological target: Neu5Ac(a2-3)Gal(b1-3)GalNAc6S
# Outline: as §1
# [24] = biological target: Neu5Ac(a2-3)Gal(b1-4)GlcNAc(b1-3)Gal(b1-4)GlcNAc(b1-6)[Gal(b1-3)]GalNAc
# Outline: as §1
# [25] = biological target: Neu5Ac(a2-3)Gal(b1-4)GlcNAc(b1-6)[Gal(b1-3)]GalNAc
# Outline: as §1
# [26] = biological target: Neu5Ac(a2-3)Gal(b1-4)[Fuc(a1-3)]GlcNAc(b1-3)Gal(b1-4)GlcNAc
# Outline: as §1
# [27] = biological target: Neu5Ac(a2-6)Gal(b1-4)GlcNAc(b1-2)[Neu5Ac(a2-6)Gal(b1-4)GlcNAc(b1-4)]Man(a1-3)[GlcNAc(b1-4)][Neu5Ac(a2-6)Gal(b1-4)GlcNAc(b1-2)[Neu5Ac(a2-6)Gal(b1-4)GlcNAc(b1-6)]Man(a1-6)]Man(b1-4)GlcNAc(b1-4)GlcNAc
# Outline: as §1
# [28] = biological target: Neu5Ac(a2-6)Gal(b1-4)GlcNAc(b1-3)Gal(b1-4)GlcNAc(b1-3)Gal(b1-4)GlcNAc
# Outline: as §1
# [29] = biological target: Neu5Ac(a2-6)Gal(b1-4)GlcNAc(b1-3)Gal(b1-4)GlcNAc(b1-6)[Gal(b1-3)]GalNAc
# Outline: as §1
# [30] = biological target: Neu5Ac(a2-6)Gal(b1-4)GlcNAc(b1-6)[Gal(b1-3)]GalNAc
# Outline: as §1
# [31] = biological target: Neu5Ac(a2-6)GalNAc(b1-4)GlcNAc
# Outline: as §1
# [32] = biological target: Neu5Ac(a2-8)Neu5Ac(a2-8)Neu5Ac(a2-3)[GalNAc(b1-4)]Gal(b1-4)Glc
# Outline: as §1
# [33] = biological target: Neu5Gc(b2-6)Gal(b1-4)GlcNAc
# Outline: as §1
binder,measurement,setting,value
Fm1D (Escherichia coli) (protein) FSCNVDGGSSIGAGTTSVYVNLDPVIQPGQNLVVDLSQHISCWNDYGGWYDTDHINLVQGSAFAGSLQSYKGSLYWNNVTYPFPLTTNTNVLDIGDKTPMPLPLKLYITPVGAAGGVVIKAGEVIARIHMYKIATLGSGNPRNFTWNIISNNSVVMPTHHHHHH,glycan array binding signal (z-score),[1],-0.146
same,glycan array binding signal (z-score),[2],-0.144
same,glycan array binding signal (z-score),[3],-0.143
same,glycan array binding signal (z-score),Fuc(a1-2)Gal6S(b1-4)Glc,-0.149
same,glycan array binding signal (z-score),[4],-0.14
same,glycan array binding signal (z-score),[5],-0.142
same,glycan array binding signal (z-score),[6],-0.143
same,glycan array binding signal (z-score),[7],-0.146
same,glycan array binding signal (z-score),[8],-0.139
same,glycan array binding signal (z-score),Gal(a1-3)Gal,-0.142
same,glycan array binding signal (z-score),[9],-0.125
same,glycan array binding signal (z-score),Gal(b1-3)GalNAc,2.2
same,glycan array binding signal (z-score),[10],-0.12
same,glycan array binding signal (z-score),[11],3.7
same,glycan array binding signal (z-score),[12],4.94
same,glycan array binding signal (z-score),[13],3.04
same,glycan array binding signal (z-score),[14],-0.144
same,glycan array binding signal (z-score),[15],-0.147
same,glycan array binding signal (z-score),[16],-0.151
same,glycan array binding signal (z-score),[17],-0.138
same,glycan array binding signal (z-score),[18],3.82
same,glycan array binding signal (z-score),[19],10.7
same,glycan array binding signal (z-score),Gal3S(b1-3)GlcNAc,-0.132
same,glycan array binding signal (z-score),GlcA(b1-3)Gal,-0.143
same,glycan array binding signal (z-score),[20],-0.144
same,glycan array binding signal (z-score),[21],4.57
same,glycan array binding signal (z-score),[22],-0.134
same,glycan array binding signal (z-score),Kdn(a2-3)Gal(b1-3)GalNAc,-0.14
same,glycan array binding signal (z-score),[23],-0.141
same,glycan array binding signal (z-score),[24],1.11
same,glycan array binding signal (z-score),[25],5.29
same,glycan array binding signal (z-score),[26],-0.14
same,glycan array binding signal (z-score),[27],-0.142
same,glycan array binding signal (z-score),[28],-0.146
same,glycan array binding signal (z-score),[29],11.5
same,glycan array binding signal (z-score),[30],3.09
same,glycan array binding signal (z-score),[31],-0.144
same,glycan array binding signal (z-score),[32],-0.152
same,glycan array binding signal (z-score),[33],-0.143
